What all share (details): mRNA level, 48 h; actives raise or lower the signal
Read-out in one assay: MYC, MYC (gene 4609)
As to the kind of experiment: LTEA_HepaRG_MYC: Life Technologies and Expression Analysis (LTEA) Assay for MYC using HepaRG (AID 2283518). Put shortly: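 Cells are thawed, plated and cultured 48 h, then treated for 48 h with test chemicals (eight half-log concentrations from 100 uM, 0.5% DMSO vehicle). RNA is isolated and MYC expression quantified by qRT-PCR against three housekeeping genes.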

Read-out in assay [1]: matrix metalloproteinase-3 (MMP3), MMP3 (gene 4314)
As to the kind of experiment: LTEA_HepaRG_MMP3: Life Technologies and Expression Analysis (LTEA) Assay for matrix metalloproteinase-3 (MMP3) using HepaRG (AID 2283519). In short, it runs like this: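 Differentiated human HepaRG cells, plated 48 h on collagen I, were exposed in duplicate for 48 h in serum-free induction medium to eight half-log concentrations up to 100 uM in 0.5% DMSO. MMP3 mRNA was quantified by TaqMan qRT-PCR, normalised to ACTB, GAPDH and POLR2A.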

Read-out in assay [2]: Paternally Expressed 10 (PEG10), PEG10 (gene 23089)
As to the kind of experiment: LTEA_HepaRG_PEG10: Life Technologies and Expression Analysis (LTEA) Assay for Paternally Expressed 10 (PEG10) using HepaRG (AID 2283520). In short, it runs like this: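 HepaRG, 48 h post-plating → serum-free induction medium → 48 h chemical exposure (duplicate, 8-pt, max 100 uM, half-log, 0.5% DMSO) → lysis in RLT → TaqMan qRT-PCR for PEG10, ACTB/GAPDH/POLR2A normalisation.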

Read-out in assay [3]: Nuclear factor NF-kappa-B p105 subunit (Homo sapiens) (UniProt P19838)
As to the kind of experiment: LTEA_HepaRG_NFKB1: Life Technologies and Expression Analysis (LTEA) Assay for Nuclear Factor Kappa B Subunit 1 (NFKB1) using HepaRG (AID 2283521). Put shortly:
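NFKB1 transcript was measured by TaqMan qRT-PCR on Fluidigm arrays, normalised to three housekeeping genes and fitted in both directions against 0.5% DMSO. HepaRG cells were dosed in duplicate for 48 h in serum-free induction medium, eight half-log steps from 100 uM.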

Read-out in assay [4]: Protein phosphatase 2A (PPP2R4), PTPA (gene 5524)
The assay is described as follows: LTEA_HepaRG_PPP2R4: Life Technologies and Expression Analysis (LTEA) Assay for Protein phosphatase 2A (PPP2R4) using HepaRG (AID 2283522). Put shortly: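 Readout is PPP2R4 transcript level by microfluidic qRT-PCR after 48 h chemical treatment of human HepaRG liver cells. Concentrations spanned 100 uM downward in half-log steps; gain or loss of signal was fitted relative to DMSO.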

Read-out in assay [5]: Phosphatase and tensin (PTEN), PTEN (gene 5728)
The assay is described as follows: LTEA_HepaRG_PTEN: Life Technologies and Expression Analysis (LTEA) Assay for Phosphatase and tensin (PTEN) using HepaRG (AID 2283523). In short, it runs like this: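 Differentiated human HepaRG cells, plated 48 h then switched to serum-free induction medium, were exposed in duplicate for 48 h to eight half-log concentrations up to 100 uM in 0.5% DMSO. PTEN mRNA measured by TaqMan qRT-PCR, normalized to ACTB/GAPDH/POLR2A, bidirectional fit versus DMSO.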

Read-out in assay [6]: solute carrier (SLC22A1), SLC22A1 (gene 6580)
The assay is described as follows: LTEA_HepaRG_SLC22A1: Life Technologies and Expression Analysis (LTEA) Assay for solute carrier (SLC22A1) using HepaRG (AID 2283524). Put shortly: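 Human HepaRG cells were plated 48 h, switched to serum-free induction medium, then exposed in duplicate for 48 h to 8-point half-log series from 100 uM in 0.5% DMSO. SLC22A1 mRNA measured by qRT-PCR, normalized to ACTB/GAPDH/POLR2A, fitted bidirectionally versus DMSO.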

Read-out in assay [7]: Pyruvate Dehydrogenase Kinase 4 (PDK4), PDK4 (gene 5166)
As to the kind of experiment: LTEA_HepaRG_PDK4: Life Technologies and Expression Analysis (LTEA) Assay for Pyruvate Dehydrogenase Kinase 4 (PDK4) using HepaRG (AID 2283525). Put shortly:
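Differentiated human HepaRG cells, pre-cultured 48 h, were exposed in duplicate for 48 h in serum-free induction medium to eight half-log concentrations up to 100 uM in 0.5% DMSO. PDK4 mRNA was quantified by qRT-PCR, normalized to ACTB, GAPDH and POLR2A, bidirectional fitting versus DMSO.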

Read-out in assay [8]: NAD(P)H dehydrogenase [quinone] 1 (NQO1), NQO1 (gene 1728)
The assay is described as follows: LTEA_HepaRG_NQO1: Life Technologies and Expression Analysis (LTEA) Assay for NAD(P)H dehydrogenase [quinone] 1 (NQO1) using HepaRG (AID 2283526). Put shortly: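 HepaRG, 48 h post-plating → serum-free induction medium → test chemical 48 h (duplicate, 100 uM top, half-log x8, 0.5% DMSO) → RNA isolation → qRT-PCR, ACTB/GAPDH/POLR2A normalization; bidirectional curve fit vs DMSO baseline.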

Read-out in assay [9]: Nuclear factor erythroid 2-related factor 2 (Homo sapiens) (UniProt Q16236)
As to the kind of experiment: LTEA_HepaRG_NFE2L2: Life Technologies and Expression Analysis (LTEA) Assay for Nuclear factor erythroid 2-related factor 2 (NFE2L2) Transcription Factor using HepaRG (AID 2283527). In short, it runs like this:
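Differentiated human HepaRG cells in serum-free induction medium were exposed for 48 h to eight concentrations (top 100 uM, half-log dilutions, 0.5% DMSO), in duplicate. NFE2L2 mRNA was quantified by TaqMan qRT-PCR, normalized to ACTB, GAPDH and POLR2A, with bidirectional fitting versus DMSO.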

Read-out in assay [10]: succinate dehydrogenase complex iron sulfur subunit B (SDHB), SDHB (gene 6390)
As to the kind of experiment: LTEA_HepaRG_SDHB: Life Technologies and Expression Analysis (LTEA) Assay for succinate dehydrogenase complex iron sulfur subunit B (SDHB) using HepaRG (AID 2283528). In short, it runs like this: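 SDHB transcript level read by TaqMan qRT-PCR, housekeeping-normalised (ACTB, GAPDH, POLR2A), after 48 h chemical treatment of plated HepaRG cells; eight concentrations top 100 uM, half-log steps, 0.5% DMSO, duplicates; fitted both directions against DMSO.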

Read-out in assay [11]: Signal transducer and activator of transcription 3 (Homo sapiens) (UniProt P40763)
The assay is described as follows: LTEA_HepaRG_STAT3: Life Technologies and Expression Analysis (LTEA) Assay for Signal transducer and activator of transcription (STAT3) using HepaRG (AID 2283529). Put shortly:
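Differentiated human HepaRG cells in serum-free induction medium were exposed in duplicate for 48 h to eight half-log concentrations up to 100 uM in 0.5% DMSO. STAT3 mRNA was quantified by TaqMan qRT-PCR, normalized to ACTB, GAPDH and POLR2A, and fitted bidirectionally against DMSO.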

Read-out in assay [12]: solute carrier (SLCO1B1), SLCO1B1 (gene 10599)
As to the kind of experiment: LTEA_HepaRG_SLCO1B1: Life Technologies and Expression Analysis (LTEA) Assay for solute carrier (SLCO1B1) using HepaRG (AID 2283530). Put shortly: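 Gain or loss of SLCO1B1 mRNA is fitted against the 0.5% DMSO vehicle in human HepaRG liver cells treated 48 h at up to 100 uM in half-log steps. Expression comes from qRT-PCR normalized to endogenous controls.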

Read-out in assay [13]: sulfotransferase 2A1 (SULT2A1), SULT2A1 (gene 6822)
The assay is described as follows: LTEA_HepaRG_SULT2A1: Life Technologies and Expression Analysis (LTEA) Assay for sulfotransferase 2A1 (SULT2A1) using HepaRG (AID 2283531). Put shortly:
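Cells were plated and cultured 48 h, switched to serum-free induction medium, then dosed in duplicate for 48 h (8 concentrations, max 100 uM). RNA was isolated and SULT2A1 expression measured by qRT-PCR; gain or loss of signal fitted relative to DMSO.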

Read-out in assay [14]: Transforming Growth Factor (TGFA), TGFA (gene 7039)
The assay is described as follows: LTEA_HepaRG_TGFA: Life Technologies and Expression Analysis (LTEA) Assay for Transforming Growth Factor (TGFA) using HepaRG (AID 2283532). Put shortly:
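Differentiated human HepaRG cells, plated 48 h then switched to serum-free induction medium, were exposed in duplicate for 48 h to 8-point half-log series from 100 uM in 0.5% DMSO. TGFA mRNA measured by qRT-PCR, normalized to ACTB/GAPDH/POLR2A, bidirectional fit versus DMSO.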

Read-out in assay [15]: Transforming Growth Factor (TGFB1), TGFB1 (gene 7040)
The assay is described as follows: LTEA_HepaRG_TGFB1: Life Technologies and Expression Analysis (LTEA) Assay for Transforming Growth Factor (TGFB1) Transporter using HepaRG (AID 2283533). In short, it runs like this: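 Expression change of TGFB1 in human HepaRG cells is measured after a 48 h chemical exposure, up to 100 uM in 0.5% DMSO vehicle. Curves are fitted in both directions relative to the DMSO baseline.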

Read-out in the next assay: TIMP1, TIMP1 (gene 7076)
The assay is described as follows: LTEA_HepaRG_TIMP1: Life Technologies and Expression Analysis (LTEA) Assay for TIMP1 using HepaRG (AID 2283534).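 Note: TaqMan qRT-PCR signal normalized to ACTB GAPDH and POLR2A housekeeping genes.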 Put shortly:
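We dosed human liver HepaRG cultures for 48 hours with up to 100 uM test chemical and measured TIMP1 expression by qRT-PCR. Activity in either direction is fitted relative to the 0.5% DMSO vehicle.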

Read-out in assay [16]: Tumor necrosis factor receptor 1 (TNFRSF1A), TNFRSF1A (gene 7132)
As to the kind of experiment: LTEA_HepaRG_TNFRSF1A: Life Technologies and Expression Analysis (LTEA) Assay for Tumor necrosis factor receptor 1 (TNFRSF1A) using HepaRG (AID 2283535). Put shortly:
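Expression of TNFRSF1A in human HepaRG liver cells was measured by qRT-PCR 48 h after chemical dosing (maximum 100 uM). Bidirectional curve fitting used 0.5% DMSO as baseline.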

Read-out in assay [17]: Thyroid Hormone Responsive (THRSP), THRSP (gene 7069)
The assay is described as follows: LTEA_HepaRG_THRSP: Life Technologies and Expression Analysis (LTEA) Assay for Thyroid Hormone Responsive (THRSP) using HepaRG (AID 2283536). Put shortly: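 Differentiated human HepaRG cells were exposed in duplicate for 48 h in serum-free induction medium to eight concentrations (top 100 uM, half-log steps, 0.5% DMSO). Expression was quantified by TaqMan qRT-PCR, normalized to ACTB, GAPDH and POLR2A, with bidirectional fitting against DMSO.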

Read-out in assay [18]: Cellular tumor antigen p53 (Homo sapiens) (UniProt P04637)
The assay is described as follows: LTEA_HepaRG_TP53: Life Technologies and Expression Analysis (LTEA) Assay for Tumor Protein P53 (TP53) using HepaRG (AID 2283537). Put shortly:
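TP53 transcript measured by qRT-PCR, normalized to three housekeeping genes, after 48 h treatment of human HepaRG cultures with chemicals from 100 uM downward in half-log steps (0.5% DMSO vehicle, serum-free induction medium). Up- or down-regulation fitted against DMSO.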

Active and inactive are the calls of the source. Rule for the calls: active = hit-call score of the fitted dose curve at least 0.9, where 1 is the maximum; inactive = score below 0.9.

Chain of Nuclear factor erythroid 2-related factor 2 (Homo sapiens) (Q16236 whole entry, looked up): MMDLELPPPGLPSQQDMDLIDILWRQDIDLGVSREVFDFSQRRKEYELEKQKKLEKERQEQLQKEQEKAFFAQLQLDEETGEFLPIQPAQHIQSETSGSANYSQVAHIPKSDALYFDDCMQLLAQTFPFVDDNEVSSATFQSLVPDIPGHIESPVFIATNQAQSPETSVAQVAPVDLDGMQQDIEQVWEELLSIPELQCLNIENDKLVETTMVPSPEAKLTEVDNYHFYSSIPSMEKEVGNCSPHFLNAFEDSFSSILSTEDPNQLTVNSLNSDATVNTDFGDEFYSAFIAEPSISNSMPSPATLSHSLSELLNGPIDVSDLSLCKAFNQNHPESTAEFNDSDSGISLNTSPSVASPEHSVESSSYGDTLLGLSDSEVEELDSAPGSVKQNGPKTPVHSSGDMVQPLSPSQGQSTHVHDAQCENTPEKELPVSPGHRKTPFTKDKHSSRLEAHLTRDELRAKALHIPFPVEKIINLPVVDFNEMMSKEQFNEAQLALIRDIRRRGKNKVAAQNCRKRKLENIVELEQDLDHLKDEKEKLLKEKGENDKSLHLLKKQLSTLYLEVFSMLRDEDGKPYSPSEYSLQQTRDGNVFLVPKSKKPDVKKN
Chain of Nuclear factor NF-kappa-B p105 subunit (Homo sapiens) (P19838 whole entry, looked up): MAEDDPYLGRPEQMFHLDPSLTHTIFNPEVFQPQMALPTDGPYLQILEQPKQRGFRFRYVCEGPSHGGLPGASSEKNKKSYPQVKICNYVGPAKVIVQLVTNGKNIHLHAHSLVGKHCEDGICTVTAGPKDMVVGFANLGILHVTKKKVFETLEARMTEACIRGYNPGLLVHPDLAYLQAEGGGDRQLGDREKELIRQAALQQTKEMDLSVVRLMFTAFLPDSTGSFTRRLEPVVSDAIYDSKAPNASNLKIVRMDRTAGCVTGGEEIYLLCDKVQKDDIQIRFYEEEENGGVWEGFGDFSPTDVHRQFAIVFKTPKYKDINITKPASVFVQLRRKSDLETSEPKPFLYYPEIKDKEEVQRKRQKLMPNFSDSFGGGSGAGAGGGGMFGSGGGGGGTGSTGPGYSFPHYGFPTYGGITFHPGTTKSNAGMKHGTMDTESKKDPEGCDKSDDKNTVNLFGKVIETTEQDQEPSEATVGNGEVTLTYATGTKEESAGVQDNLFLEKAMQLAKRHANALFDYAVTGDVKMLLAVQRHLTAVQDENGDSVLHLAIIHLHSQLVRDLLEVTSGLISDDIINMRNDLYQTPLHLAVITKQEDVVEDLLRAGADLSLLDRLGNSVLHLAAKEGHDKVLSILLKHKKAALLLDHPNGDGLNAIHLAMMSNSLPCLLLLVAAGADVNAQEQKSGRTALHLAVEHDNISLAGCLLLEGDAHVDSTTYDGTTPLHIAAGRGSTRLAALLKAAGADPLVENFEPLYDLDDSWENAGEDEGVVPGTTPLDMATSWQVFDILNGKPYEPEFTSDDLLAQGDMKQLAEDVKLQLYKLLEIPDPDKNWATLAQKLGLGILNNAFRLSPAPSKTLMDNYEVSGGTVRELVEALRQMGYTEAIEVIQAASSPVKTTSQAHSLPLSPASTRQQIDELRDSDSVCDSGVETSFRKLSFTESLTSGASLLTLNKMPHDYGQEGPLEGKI
Chain of Signal transducer and activator of transcription 3 (Homo sapiens) (P40763 whole entry, looked up): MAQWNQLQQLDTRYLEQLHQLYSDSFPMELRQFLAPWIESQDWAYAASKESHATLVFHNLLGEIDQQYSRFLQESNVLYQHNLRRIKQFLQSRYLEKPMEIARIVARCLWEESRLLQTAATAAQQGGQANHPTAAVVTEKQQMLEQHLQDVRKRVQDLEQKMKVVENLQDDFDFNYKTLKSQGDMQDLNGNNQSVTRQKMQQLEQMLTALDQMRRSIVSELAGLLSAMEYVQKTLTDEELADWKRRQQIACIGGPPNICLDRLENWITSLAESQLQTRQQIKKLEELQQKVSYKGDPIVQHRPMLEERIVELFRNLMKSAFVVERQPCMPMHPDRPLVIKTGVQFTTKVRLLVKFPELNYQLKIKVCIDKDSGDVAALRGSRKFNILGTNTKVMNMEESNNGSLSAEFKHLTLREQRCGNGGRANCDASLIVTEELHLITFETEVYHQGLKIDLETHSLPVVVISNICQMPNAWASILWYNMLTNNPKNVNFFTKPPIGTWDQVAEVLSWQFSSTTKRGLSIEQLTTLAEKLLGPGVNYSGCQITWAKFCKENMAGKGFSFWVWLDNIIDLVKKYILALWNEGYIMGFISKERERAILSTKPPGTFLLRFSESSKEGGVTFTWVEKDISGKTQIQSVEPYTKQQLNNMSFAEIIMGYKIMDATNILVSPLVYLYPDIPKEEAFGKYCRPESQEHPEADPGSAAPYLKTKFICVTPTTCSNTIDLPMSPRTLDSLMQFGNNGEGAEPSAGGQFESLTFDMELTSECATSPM
Chain of Cellular tumor antigen p53 (Homo sapiens) (P04637 whole entry, looked up): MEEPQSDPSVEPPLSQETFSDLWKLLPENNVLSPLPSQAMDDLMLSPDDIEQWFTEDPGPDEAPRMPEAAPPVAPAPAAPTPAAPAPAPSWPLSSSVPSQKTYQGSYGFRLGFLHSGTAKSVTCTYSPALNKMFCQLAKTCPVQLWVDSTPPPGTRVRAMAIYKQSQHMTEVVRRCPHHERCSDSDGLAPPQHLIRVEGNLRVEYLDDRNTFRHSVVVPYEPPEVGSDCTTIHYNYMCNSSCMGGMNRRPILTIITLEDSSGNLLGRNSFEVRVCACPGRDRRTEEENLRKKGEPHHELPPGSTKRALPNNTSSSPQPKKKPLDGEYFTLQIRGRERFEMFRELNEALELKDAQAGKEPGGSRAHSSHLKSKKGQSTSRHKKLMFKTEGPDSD

By AC50 is commonly meant the midpoint of the concentration-response curve, whichever way the signal moves. With `CSc1ccc(Oc2ccc(S(N)(=O)=O)cc2CN(C)C)cc1C`, the outcome with MYC, MYC (gene 4609) is “inactive”; in assay [1], “inactive”; in [3] it was “inactive”; in [4] it was “inactive”; in [5] it was “inactive”; in assay [6] it was “inactive”. Besides, the result in assay [7], in [8], in [9], in assay [10], in [11] and in assay [12] was inactive. The outcome in assay [13] is “inactive”; in assay [14], “inactive”; in [15] it was “inactive”; with TIMP1, TIMP1 (gene 7076) it was “inactive”; in assay [16], “inactive”; in assay [17], “inactive”. In addition, the AC50 in assay [2] was 72.7 µM (active).

For `CC(C)c1cccc(C(C)C)c1`, the outcome was “inactive” with MYC, MYC (gene 4609); “inactive” in assay [1]; “inactive” in assay [2]; “inactive” in assay [3]; “inactive” in [4]; “inactive” in assay [5]. Moreover, the call in assay [6], in assay [7], in [8], in assay [9], in [10] and in assay [11] was inactive. In addition, the outcome in [12], in [13], in assay [14], in [15] and in assay [16] was inactive.

Consider `O=C(O)CN(CC(=O)O)CC(=O)O`, for which the outcome with MYC, MYC (gene 4609) was “inactive”; in assay [2] it was “inactive”; in assay [3], “inactive”; in [4], “inactive”; in [5], “inactive”; in [6] it was “inactive”. Moreover, the outcome in [7], in assay [8], in assay [9], in assay [10], in assay [11] and in [12] was inactive. The outcome in assay [13] is “inactive”; in [14], “inactive”; in [15], “inactive”; with TIMP1, TIMP1 (gene 7076), “inactive”; in assay [16] it was “inactive”; in assay [17], “inactive”. Further, in [18], the compound was classed as inactive.

(Values after PubChem BioAssay (EPA / NIEHS).)
